Measured values published in PubChem BioAssay (NCATS).
Inconclusive results are not listed. Entries that show only a call come without a potency. The source made the active and inactive calls. Unless noted, calls follow the shape of the dose curve; as a rule, active = well fitted cell-killing curve with a large enough effect; inconclusive = small, poorly fitted or top-dose-only effect; inactive = flat fitted curve, though single readings scatter.

How the values were obtained:
[1] = Cell Viability - LYMP2-019 (AID 973); also: nearly all actives have a fitted effect of over 55% in size
Summary of the method: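 AC50 values come from Hill-equation modelling of qHTS concentration-response curves, where viability is measured as luciferase-based ATP luminescence in the lymphoblastoid line after 24 hr compound exposure in complete culture medium.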

[2] = Cell Viability - LYMP2-021 (AID 974);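 also: compound exposure lasts 24 hours at 37 °C; nearly all actives have a fitted effect of over 55% in size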
Summary of the method: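 In qHTS format, compounds are tested against 2500 lymphoblastoid cells per well for 24 h; viable cell number is inferred from ATP-driven luciferase light, and Hill-equation fitting yields AC50 values.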

[3] = Cell Viability - LYMP2-023 (AID 975);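 also: cellular ATP measured by luciferase luminescence as viability proxy; series mostly up to about 92 µM; nearly all actives have a fitted effect of over 55% in size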
Summary of the method: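 In this qHTS, ATP-based luciferase luminescence (CellTiter-Glo) is quantified in human lymphoblastoid cells after 24 hr compound treatment at 37 C; tetraoctylammonium bromide serves as positive control. Concentration-response curves are Hill-fitted to give AC50.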

[4] = Cell Viability - LYMP2-025 (AID 976); also: series mostly up to about 92 µM
Summary of the method: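 Luminescent ATP readout after 24 hr treatment of a human lymphoblastoid line (LYMP2-025, 2500 cells/well, 37 C). Reagent developed 30 min at room temperature; AC50 fitted with the Hill equation.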

[5] = Cell Viability - LYMP2-002 (AID 977);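 also: series mostly up to about 92 µM; compound exposure lasted 24 h at 37 °C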
Summary of the method: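 Human lymphoblastoid cells, 2500/well, complete medium; 5 h 37 C settle; compound 24 h 37 C; CellTiter-Glo, 30 min RT; luminescence. Decrease in ATP = cytotoxicity; AC50 via Hill equation.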

[6] = Cell Viability - LYMP2-006 (AID 978); also: series mostly up to about 92 µM; nearly all actives have a fitted effect of over 60% in size
Summary of the method: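 Concentration-dependent loss of intracellular ATP in a human lymphoblastoid line after 24 hr treatment at 37 C was measured by CellTiter-Glo luminescence, with AC50 values obtained from standard Hill-equation modelling.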

[7] = Cell Viability - LYMP2-007 (AID 979);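 also: cells exposed to compound for 24 h before reading; nearly all actives have a fitted effect of over 60% in size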
Summary of the method: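 Measured via luciferase-based ATP quantitation: lymphoblastoid cells, 24 hr compound exposure at 37 C, AC50 from Hill fits.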

[8] = Cell Viability - LYMP2-008 (AID 980); also: nearly all actives have a fitted effect of over 60% in size
Summary of the method: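 Measured: ATP-dependent luminescence, proportional to viable cell number, in human lymphoblastoid cells treated 24 hr with compound in complete culture medium. Values are AC50s from Hill-equation modelling of qHTS titrations.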

[9] = Cell Viability - LYMP2-010 (AID 981); also: nearly all actives have a fitted effect of over 55% in size
Summary of the method: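 This 24 hr viability screen uses LYMP2-010 lymphoblastoid cells, quantifies ATP via luciferase luminescence, and derives AC50 from Hill fits of qHTS concentration-response data.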

[10] = Cell Viability - LYMP2-014 (AID 983); also: series mostly up to about 92 µM; nearly all actives have a fitted effect of over 50% in size
Summary of the method: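 Quantitative HTS in lymphoblastoid cells: 24 hr compound exposure, then CellTiter-Glo ATP luminescence. Positive control was tetraoctylammonium bromide, 6.4pM to 92 uM.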

[11] = Cell Viability - LYMP2-016 (AID 984); also: nearly all actives have a fitted effect of over 55% in size
Summary of the method: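 Acute toxicity in a Coriell human lymphoblastoid line is scored as loss of intracellular ATP over 24 h of treatment in complete medium. CellTiter-Glo signal is fitted across concentrations with the Hill equation to give AC50.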

[12] = Cell Viability - LYMP2-018 (AID 985); also: nearly all actives have a fitted effect of over 50% in size
Summary of the method: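 In this qHTS viability assay, cells are treated for 24 hr and cellular ATP is quantified by luciferase-based luminescence, with tetraoctylammonium bromide as positive control.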

[13] = Cell Viability - LYMP2-020 (AID 986)
Summary of the method: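 Cells at 2500 per well receive a 24 hr compound exposure at 37 C. Viability is measured as ATP-dependent luciferase luminescence, with AC50 modeled from qHTS concentration-response curves.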

[14] = Cell Viability - LYMP2-022 (AID 987); also: nearly all actives have a fitted effect of over 55% in size
Summary of the method: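 In this qHTS cytotoxicity screen, compound titrations were incubated 24 hr at 37 C with human lymphoblastoid cells in complete medium. Luciferase-based ATP luminescence provided the viability signal.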

[15] = Cell Viability - LYMP2-024 (AID 988); also: nearly all actives have a fitted effect of over 60% in size
Summary of the method: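 Cells at 2500 per well received compound for 24 hr after a 5 hr settling period. Viability was scored by CellTiter-Glo luminescence, with AC50 from Hill fits.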

[16] = Cell Viability - LYMP2-026 (AID 989); also: nearly all actives have a fitted effect of over 50% in size
Summary of the method: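 Acute toxicity screen in complete culture medium, with 24 hr compound exposure at 37 C. Viability read as cellular ATP via luciferase reaction, with tetraoctylammonium bromide (6.4pM to 92 uM) as positive control.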

[17] = Cell Viability - LYMP1-002 - Assay at 24 hr (AID 993)
Summary of the method: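 Viability was judged from intracellular ATP using a luciferase read-out, following a 24-hour compound incubation at 37 C of lymphoblastoid cells seeded at 2500 per well. Concentration-response data were fitted to the Hill equation for AC50.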

[18] = Cell Viability - LYMP1-002 - Assay at 40 hr (AID 994); also: nearly all actives have a fitted effect of over 60% in size
Summary of the method: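 Concentration-dependent ATP loss after 40 hr treatment at 37 C defined toxicity; AC50 values were obtained by fitting the standard Hill equation.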

[19] = biological target: Bile acid receptor (Homo sapiens) (UniProt Q96RI1); assay: qHTS assay for small molecule antagonists of farnesoid X receptor signaling (AID 588526; calls by dose curve)
Chain of Bile acid receptor (Homo sapiens) (Q96RI1 whole entry, looked up): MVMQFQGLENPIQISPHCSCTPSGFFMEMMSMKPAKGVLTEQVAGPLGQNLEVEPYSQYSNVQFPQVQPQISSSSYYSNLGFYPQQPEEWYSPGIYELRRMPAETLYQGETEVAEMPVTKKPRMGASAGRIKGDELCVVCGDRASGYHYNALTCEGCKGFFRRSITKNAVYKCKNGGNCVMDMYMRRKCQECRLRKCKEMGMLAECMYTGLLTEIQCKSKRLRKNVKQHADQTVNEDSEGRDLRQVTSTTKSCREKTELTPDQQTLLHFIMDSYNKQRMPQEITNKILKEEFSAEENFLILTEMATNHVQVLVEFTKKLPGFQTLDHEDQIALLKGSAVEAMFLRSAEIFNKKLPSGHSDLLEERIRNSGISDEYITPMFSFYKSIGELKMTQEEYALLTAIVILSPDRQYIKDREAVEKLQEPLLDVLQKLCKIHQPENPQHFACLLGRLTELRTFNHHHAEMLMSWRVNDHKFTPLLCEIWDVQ
Summary of the method: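 Antagonist mode: titrated compounds tested against chenodeoxycholic acid stimulation (normalized to 50 uM CDCA and DMSO) in GeneBLAzer HEK293T cells for 16 h. Beta-lactamase read by CCF4 fluorescence; IC50 from Hill fits.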

[20] = biological target: Glucocorticoid receptor (Homo sapiens) (UniProt P04150); assay: qHTS assay for small molecule agonists of glucocorticoid receptor signaling (AID 588532; active = well fitted curve in the direction sought with a large enough effect in the signal ratio, with a control signal flat; the % refers to the signal ratio); details: HeLa MMTV-bla, beta-lactamase ratio, agonist, 18 h; stronger effect = higher value; percent of dexamethasone control, DMSO zero
Chain of Glucocorticoid receptor (Homo sapiens) (P04150 whole entry, looked up): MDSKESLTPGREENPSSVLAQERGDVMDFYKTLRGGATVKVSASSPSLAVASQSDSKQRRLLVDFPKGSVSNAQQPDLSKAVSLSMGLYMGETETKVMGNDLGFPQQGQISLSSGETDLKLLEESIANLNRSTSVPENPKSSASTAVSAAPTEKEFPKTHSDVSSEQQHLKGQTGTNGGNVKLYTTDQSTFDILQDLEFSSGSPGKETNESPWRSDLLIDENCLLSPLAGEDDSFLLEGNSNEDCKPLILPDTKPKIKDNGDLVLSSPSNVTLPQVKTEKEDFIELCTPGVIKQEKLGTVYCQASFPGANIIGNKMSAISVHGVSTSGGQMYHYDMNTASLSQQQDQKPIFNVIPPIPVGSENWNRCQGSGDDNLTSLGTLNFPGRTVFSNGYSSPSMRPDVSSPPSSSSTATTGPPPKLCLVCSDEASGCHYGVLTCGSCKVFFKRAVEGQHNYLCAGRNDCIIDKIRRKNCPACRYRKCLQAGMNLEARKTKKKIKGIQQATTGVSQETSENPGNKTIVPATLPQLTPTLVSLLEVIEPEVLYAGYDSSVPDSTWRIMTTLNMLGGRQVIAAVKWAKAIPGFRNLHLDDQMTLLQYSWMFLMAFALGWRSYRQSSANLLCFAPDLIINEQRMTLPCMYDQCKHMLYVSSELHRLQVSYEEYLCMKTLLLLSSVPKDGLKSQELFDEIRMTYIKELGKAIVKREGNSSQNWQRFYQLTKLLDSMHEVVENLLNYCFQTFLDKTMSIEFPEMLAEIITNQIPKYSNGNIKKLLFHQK
Summary of the method: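 HeLa GRE-bla reporter cells; 18 h compound exposure at 37 C; 2 h CCF4 loading at room temperature; fluorescence at 460 and 530 nm; EC50 by Hill equation.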

[21] = qHTS assay for small molecule antagonists of peroxisome proliferator-activated receptor delta signaling (AID 588535; active = well fitted inhibition curve with a large enough effect in the signal ratio, with a control signal flat, not every such curve was filed as active; the % refers to the signal ratio;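 as to max response: cells co-treated with a PPAR-delta agonist as stimulator during compound exposure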); details: HEK293T PPARd-UAS-bla, beta-lactamase FRET ratio, 18 h; 460 nm channel
Summary of the method: (§1)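 Beta-lactamase reporter read-out (405 nm excitation, 460/530 nm emission) after CCF4 loading for 2 hrs at RT. HEK293T PPAR-delta-UAS-bla cells, 2% charcoal/dextran FBS, compounds for 18 hrs at 37 C. Hill fit gave IC50 and efficacy.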

[22] = biological target: Peroxisome proliferator-activated receptor delta (Homo sapiens) (UniProt Q03181); assay: as above
Chain of Peroxisome proliferator-activated receptor delta (Homo sapiens) (Q03181 whole entry, looked up): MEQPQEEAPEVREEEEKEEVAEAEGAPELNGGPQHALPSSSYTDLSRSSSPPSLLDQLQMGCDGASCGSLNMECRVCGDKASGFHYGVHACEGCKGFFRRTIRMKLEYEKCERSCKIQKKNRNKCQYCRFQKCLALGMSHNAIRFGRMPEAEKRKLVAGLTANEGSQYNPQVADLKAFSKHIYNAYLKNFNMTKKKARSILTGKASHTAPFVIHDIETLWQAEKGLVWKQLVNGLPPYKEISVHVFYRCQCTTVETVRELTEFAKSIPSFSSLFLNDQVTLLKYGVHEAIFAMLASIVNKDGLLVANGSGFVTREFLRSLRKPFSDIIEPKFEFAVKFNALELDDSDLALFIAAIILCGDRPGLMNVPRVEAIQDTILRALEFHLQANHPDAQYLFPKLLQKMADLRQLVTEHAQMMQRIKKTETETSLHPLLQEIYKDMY
Summary of the method: as §1

## CCCCCC/C(C=O)=C\c1ccccc1
[1]
  Potency: inactive
[2]
  Potency: inactive
[3]
  Potency: inactive
[4]
  Potency: inactive
[5]
  Potency: inactive
[6]
  Potency: inactive
[7]
  Potency: inactive
[8]
  Potency: inactive
[9]
  Potency: inactive
[10]
  Potency: inactive
[11]
  Potency: inactive
[12]
  Potency: inactive
[13]
  Potency: inactive
[14]
  Potency: inactive
[15]
  Potency: inactive
[16]
  Potency: inactive
[17]
  Potency: inactive
[18]
  Potency: inactive
[19]
  Potency: inactive
[20]
  activation: -2.77% (inactive)
[21]
  max response: 24.4%
[22]
  outcome: inactive
